ChEMBL document CHEMBL4513216, “Probing the Open Global Health Chemical Diversity Library for Multistage-Active Starting Points for Next-Generation Antimalarials” (ACS Infect Dis, 2020)
In all, about 68,000 compounds went through this assay and about 2,700 (4%) showed an effect of 50% or more. The entries come from a sample that favours strong results as a whole.

Test system: Plasmodium berghei
Test: Screen against P. berghei liver stage (PbLuc), transformed with Luciferase, at 2uM
Format: functional, HepG2
Details: tested at 2 uM

Row | SMILES | INHIBITION [%]
1 | CN(C)C(=O)CN1C[C@H]2CC[C@@H](C1)N(Cc1cccc(Cl)c1Cl)C2 | -14.32
2 | CC[C@@H](C)[C@@H](N)C(=O)Nc1cccc(-c2cnc(NCCO)nc2)c1 | -35.83
3 | CC(C)COC[C@H]1CC[C@H]2[C@H](CCN2C(=O)c2ccncc2F)O1 | 55.49
4 | CCCn1nccc1S(=O)(=O)N1CCC2(CCCN(C(C)C)C2=O)C1 (centres undefined) | 38.67
5 | O=C(c1ccncc1)N1CCCn2c(CN3CCCC3)nnc2C1 | 23.14
6 | CCc1c(C)nn2c(O)cc(C3CCN(C(=O)C4CC4)C3)nc12 (centres undefined) | 11.53
7 | Cc1cnc(CNC(=O)[C@@]23CCO[C@@H]2CCNC3)cn1 | 62.6
8 | Cc1ccc(NC2CCN(C(=O)CN(C)C3CC3)CC2)nn1 | 21.31
9 | COC(=O)C1CCCCN1C(=O)c1ccc(N(C)C)cc1F (centres undefined) | 36.67
10 | COc1ccc2c(c1)CCCC2CC(=O)NCC(=O)O (centres undefined) | -35.22
11 | CC(NC1CCN(CCS(C)(=O)=O)CC1)c1ccc(Cl)cc1 (centres undefined) | -26.72
12 | COCC(=O)N1CCC(c2cc(-c3ccc(OC)cc3)n[nH]2)C1 (centres undefined) | -0.64
13 | OC1(Cn2ccc3ncccc32)CCN(Cc2cccnc2)CC1 | 53.24
14 | Cn1nc2c(cc1=O)CN(Cc1coc(-c3ccccc3)n1)CC2 | 17.31
15 | O=C(NCCN1CCOC1=O)c1cc(-c2ccccc2)on1 | 9.85
16 | CCc1nc(CN(C)C2CCN(Cc3nc(C4CC4)no3)C2)no1 (centres undefined) | -45.03
17 | Cc1cc(C)nc(N2CCCC(C)(c3[nH]ncc3C(=O)N(C)C)C2)n1 (centres undefined) | -81.44
18 | Cn1nc2c(cc1=O)CN(Cc1nc(-c3ccco3)no1)CC2 | -0.05
19 | N#Cc1cc(F)ccc1NCc1ccc(Cn2cncn2)cc1 | 53.99
20 | Cc1occc1C(=O)N1CCOCC2(CCN(C3CCOCC3)C2)C1 (centres undefined) | 30.46
21 | CC(C)COC(C)C(=O)N1CCCCC1 (centres undefined) | 30.68
22 | COc1ccc(F)c(CN2CCCC(O)(CNCC(C)(C)C)C2=O)c1 (centres undefined) | 70.81
23 | Cn1cc(I)c(C(=O)NCCCn2cc(Br)cn2)n1 | -6.71

Row | SMILES | INHIBITION [%]
24 | O=C(C1CNCCO1)N1CCCC(c2ccccc2)(c2ccccc2)C1 (centres undefined) | 42.2
25 | CCc1cc(NCCNC(C)=O)nc(N2CCCC2)n1 | -36.65
26 | CN(C)C(CNCc1nc(-c2ccsc2)no1)c1cccs1 (centres undefined) | 58.14
27 | CC1(C)CNC(=O)c2nc(C3CCCN(C(=O)C4CC4)C3)[nH]c2C1 (centres undefined) | 73.68
28 | Cc1ccc(CNC(C)c2ccc3[nH]c(=O)[nH]c3c2)s1 (centres undefined) | 74.87
29 | O=C(NCC1CC1)C1CN(c2ncccn2)Cc2ccnn2C1 (centres undefined) | 64.37
30 | Cc1cccc(NC(=O)N2CCC3(CC(=O)N(c4ccsc4)C3)C2)c1 (centres undefined) | 1.29
31 | COCc1nn(CC2CC2)c2c1CN(Cc1ccco1)CC2 | 38.09
32 | CC(C)NC(=O)N1CCOC2(CCCN(c3cccc(C#N)c3)C2)C1 (centres undefined) | 24.82
33 | O=C(c1ccno1)N1CCCC(c2ncncc2-c2ccncc2)C1 (centres undefined) | 6.13
34 | COc1ccc(NC(=O)Cn2ccc3c(=O)n(C)ccc32)cc1OC | 52.61
35 | Cc1nc(C2CCCN(C(=O)c3cccc4c3OCO4)C2)no1 (centres undefined) | 27.31
36 | CCNc1cc2c(nn1)CCN(C(=O)c1ccc3c(c1)OCO3)C2 | -17.37
37 | Cc1ccc(F)cc1C(=O)OCC1CCCN1C(N)=O (centres undefined) | 5.48
38 | Cc1ccc(C)c(CC(=O)NC2CCC(N3C(=O)CCC3=O)CC2)c1 (centres undefined) | -37.65
39 | Cc1nn(C)c(N(C)C)c1CNCc1ccccc1Cn1cccn1 | -40.27
40 | O=C(O)c1cc(S(=O)(=O)Nc2cccc3c2OCCO3)c(Cl)cc1F | -47.76
41 | CCn1cnnc1CNC(=O)N1CCCCCC1 | -8.32
42 | O=C(c1ccon1)N1CCCCC1c1nc2cc(F)ccc2[nH]1 (centres undefined) | 14.79
43 | CCCC(=O)Nc1ccc2c(c1)C1(CCOCC1)CN2CCOC | 39.44
44 | OCCOc1cc(F)ccc1NCc1cccc(F)c1F | -19.62
45 | Cc1ccc(C(=O)N2Cc3c(CN4CCCCC4)nn(C)c3C2)cc1C | -15.95
46 | COC(=O)c1ccn(COc2ccccc2Cl)n1 | 8.41

Row | SMILES | INHIBITION [%]
47 | CC1=Nc2c(c(=O)[nH]n2C(C)C)C(c2ccccc2)S1 (centres undefined) | 18.37
48 | O=C1CCC2(CCCN(c3ncc(Cl)cc3F)C2)CN1CC1CC1 (centres undefined) | -31.23
49 | CC(=O)NC1CCCN(C(=O)NCc2cccnc2N(C)C)C1 (centres undefined) | 20.71
50 | O=C(CCNc1ncccn1)NCc1csc(Br)c1 | 33.47
51 | CCCN1CCC(c2cc(CCOc3ccc(C(F)(F)F)cc3)[nH]n2)C1 (centres undefined) | 27.53
52 | O=C(c1cccnc1N1CCCCC1)N1CCCC(n2ccnc2)C1 (centres undefined) | 3.33
53 | Cc1csc(C(C)(C)NCCOc2ccc(CC#N)cc2)n1 | 30.06
54 | CCn1c(CN2CCCC2)nnc1C1CCN(Cc2cccnc2)CC1 | -35.07
55 | COCc1cc(CC2(NC3CCCCC3)COC2)no1 | -9.98
56 | Cn1nc(Br)c2c(NCCNc3ncccn3)ncnc21 | 33.11
57 | CC(C)c1nn(C)c(N(C)C)c1CNCc1ccnn1C | 32.93
58 | O=C1C(NS(=O)(=O)c2cc(F)cc(F)c2)CCN1Cc1ccccc1 (centres undefined) | 23.92
59 | CS(=O)(=O)N1CCOCC12CCN(Cc1ccc(F)cc1)CC2 | -12.74
60 | CC(C)N1CCC2(CC1)CC(CC(N)=O)c1ccc(F)cc12 (centres undefined) | -94.52
61 | Cc1ccc(-c2ccc(C3CNCCO3)nc2)cc1 (centres undefined) | 81.51
62 | NC1CC(C(F)(F)F)=NC=C1c1ccc(Cl)cc1 (centres undefined) | -19.36
63 | CN(C)C(=O)c1cnc2n1CCN(Cc1ccsc1)C2 | 54.89
64 | COc1cc(COCC2CCN(Cc3cccnc3)CC2)cc(OC)c1 | 20.76
65 | O=C(c1cscn1)N1CCC2(CCN(Cc3nccs3)C2)CC1 | -14.66
66 | CC(C)c1ccc(OCCC(=O)N2CCC(C(N)=O)CC2)cc1 | 3.33
67 | O=C(c1nc2c(o1)CN(CC1CCC1)C2)N1CCCC1 | 12.68
68 | Cc1cc2nc(CO[C@H]3CN(C4CCCCC4)C[C@H]3F)[nH]c2cc1C | 18.65
69 | Cc1cc(NS(=O)(=O)c2cccs2)ccc1-n1cccc1C(=O)O | 50.17
